Laboratory results reported in PubChem BioAssay AID743262 (National Center for Advancing Translational Sciences (NCATS), 2014).
“And” between values parts separate entries of the source, which are not always exact repeats. Identical values can stand only once. In all, about 1,300 compounds went through this assay and about 25 (2%) were called active. Inconclusive results (about 9%) are left out. Calls come from the whole dose curve; as a rule, active = well fitted activation curve with a large enough effect; inconclusive = small, poorly fitted or top-dose-only effect; inactive = flat fitted curve, though single readings scatter. Shown is part of a subset that was picked to be rich in actives.

These compounds were tested against Glucagon-like peptide 1 receptor (Homo sapiens) (UniProt P43220) (assay: qHTS of GLP-1 Receptor Agonists: Hit Validation). Settings: HEK293 GLP-1R, cAMP-response luciferase, 4-6 h; series mostly up to 46.1 µM; activation: at the top concentration.
Glucagon-like peptide 1 receptor (Homo sapiens), sequence (P43220 whole entry, looked up): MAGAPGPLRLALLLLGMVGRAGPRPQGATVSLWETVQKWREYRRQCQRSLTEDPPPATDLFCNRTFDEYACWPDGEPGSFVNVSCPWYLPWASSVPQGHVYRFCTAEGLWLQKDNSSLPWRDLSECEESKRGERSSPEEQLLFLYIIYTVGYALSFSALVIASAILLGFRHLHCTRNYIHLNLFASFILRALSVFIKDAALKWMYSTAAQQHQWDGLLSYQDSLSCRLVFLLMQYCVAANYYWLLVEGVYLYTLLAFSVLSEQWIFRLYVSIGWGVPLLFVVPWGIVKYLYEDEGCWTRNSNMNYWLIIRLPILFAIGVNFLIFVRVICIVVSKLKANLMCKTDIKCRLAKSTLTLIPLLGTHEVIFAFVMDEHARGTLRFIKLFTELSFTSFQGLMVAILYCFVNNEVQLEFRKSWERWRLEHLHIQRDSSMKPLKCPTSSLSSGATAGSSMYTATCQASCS
Excerpt: The overall goal of this project was to develop a novel assay for discovering small molecule ligands for class B1 G protein-coupled receptors (GPCRs). Very few agonists (or inverse agonists) with generally weak activity for this entire group of physiologically important receptors are known to date. To establish proof-of-principle that this critical bottleneck can be overcome with a suitable screening approach, our studies focused on the class B1 receptor for glucagon-like peptide-1 (GLP-1R), a potential therapeutic target for diabetes and neurodegenerative disease. The assay was developed in a "mix and measure" format using a cell-based functional readout. Toward this goal, stably transfected HEK293 cell clones were established that co-express (i) a cAMP-responsive luciferase reporter gene, and (ii) GLP-1Rs that upon ligand interaction either stimulate (agonists) or inhibit (inverse agonists) luciferase activity. In different cell lines to be used for screening, expressed GLP-1Rs are specifically optimized for high sensitivity detection of either weak agonists (hypersensitive receptor) or inverse agonists (constitutively active receptor mutant). In addition, control cell lines were developed that express either the cAMP-responsive reporter gene without recombinant GLP-1Rs (enabling initial exclusion of GLP-1R independent effects of candidate probes), or the reporter gene together with wild type GLP-1Rs (for confirmation of probe activity at this receptor), or the reporter gene in combination with the constitutively active orphan receptor GPR119 (enabling initial exclusion of GLP-1R independent inhibitory effects of candidate inverse agonists). To that end, this assay was optimized for 1536-well format and screened against the MLSMR. NIH Molecular Libraries Probe Production Network [MLPCN] NIH Chemical Genomics Center [NCGC] Grant: NS064851 PI Name: Martin Beinborn, Tufts Medical Center
In a white solid 1536-well plate, 6 uL of cells are dispensed in DMEM without phenol red, 10% Nu serum, and 1% pen-strep medium. The plates are then incubated for 12 hours at 37 deg C at 5% CO2 before 23 nL of compounds are added. After a 4-6 hr incubation at37 deg C and 5% CO2, 3 uL of detection reagent are added and after a 12 min incubation at RT, a luminescent read is obtained on the ViewLux.
Potency is the fitted concentration of half-maximal effect.
Throughout, for activation: % of control where 0% means no effect.

activation, inactive:
COCc1cc(C)nc2sc(C(=O)OC(C)C)c(N)c12 6.32%
COc1cccc(/C=C/C(=O)Nc2ccc(N3CCOCC3)cc2)c1OC 0.215%
COc1cc2c(cc1OC)/C(=C/C(=O)N1CCOCC1)NC(C)(C)C2 12.9%
COc1ccc(-c2cnc3c(NC=O)cc(-c4ccc(C(=O)N5CCOCC5)cc4)cn23)cc1OC 22.4%
COC(=O)Cc1c(C)c2ccc(OCc3nn[nH]n3)cc2oc1=O -0.628%
CC(=O)NC1(c2ccccc2)CCN(c2cc(C)nc(-c3ccccc3)n2)CC1 14.2%
CCOC(=O)c1cc(NC(=O)c2cccnc2)cc(C(=O)OCC)c1 0.228%
CCOC(=O)c1sc2nc(OCc3cccnc3)cc(C)c2c1N 9.79%
COc1ccc(N(CC(=O)N/N=C/c2ccc(OC)c(OC)c2)S(=O)(=O)c2ccccc2)cc1 22.5%
Cc1nn(C)cc1CNC(=O)c1cnn2c(C(F)F)cc(C3CC3)nc12 10.2%
Oc1ccccc1/C=N/N1CCN(c2ccccn2)CC1 -0.352%
CCN1CCN(C2=C(Cl)C(=O)N(Cc3ccccc3)C2=O)CC1 4.15%
Cc1ccnc(NC(=O)C23CC4CC(CC(C4)C2)C3)c1 -0.29%
O=c1ccc2ccc(OCCOc3cccc(Cl)c3)cc2o1 6.88%
COc1ccc(-c2csc(C(C)(NC(C)=O)c3ccccc3)n2)cc1 (stereo not drawn) 5.87%
COc1ccc(-c2nn3c(COc4ccccc4)nnc3s2)cc1OC 28.5%
C=CCOc1nc2c(c(=O)n(C)c(=O)n2C)n1Cc1ccccc1Cl 4.97%
Cc1ccc(CNCCCSc2ncccn2)cc1 17.6%
N#Cc1nc(-c2cccs2)oc1NCc1ccco1 0.479%
CCOc1ccc(CCNC(=O)c2ccc3ccccc3n2)cc1OCC 2.41%
C#CCOc1ccc2c3c(c(=O)oc2c1)CCCC3 10.1%
N#C/C(=C\c1ccc(N2CCOCC2)c([N+](=O)[O-])c1)c1nc2ccccc2[nH]1 4.71%
COc1ccc(C(=O)Cc2ccccc2)cc1OC 1.93%
COc1ccc(N/C=C/C(=O)c2ccc(OC)c(OC)c2)cc1 2.3%
CCN(CC)c1ncnc2c1cnn2Cc1ccc(C)cc1 17.3%
OCCNc1nc(-c2ccccc2)c2cc(Cl)ccc2n1 15.5%
N#Cc1c(NCCCO)nc(-c2ccccc2)c2c1CCCC2 10.7%
CCOC(=O)C1CCCN(C2=NC(=O)/C(=C/c3ccc(O)c(OCC)c3)S2)C1 (stereo not drawn) 11.7%
COc1ccccc1Nc1nc(Cl)nc(Nc2ccccc2OC)n1 7.81%
Cc1cc(C)c2c(N)c(C(=O)NCC3CCCCC3)sc2n1 4.29%
CCCCn1c(=NC(=O)c2cccnc2)c(C(=O)OCC)cc2c(=O)n3ccccc3nc21 7.86%
CCOC(=O)c1c(C)c(C(=O)N2CCCCCC2)c(C)n1C 2.73%
COC(=O)c1ccc2c(=O)[nH]c(COC(=O)c3[nH]c(C)c(C(C)=O)c3C)nc2c1 -0.418%
COC(=O)c1sc(NC(=O)CSc2nc3cccnc3n2C2CCCCC2)nc1C 2.81%
COC(=O)c1ccc(OCC2c3cc(OC)c(OC)cc3CCN2C(C)=O)cc1 (stereo not drawn) 9.94%
COc1cc2c(cc1OC)/C(=C/C(=O)c1ccccc1)NCC2 26.6%
CC(=O)c1cc(C#N)c(SCC(=O)OC(C)(C)C)nc1C 4.82%
COc1ccc(NC(C)=O)cc1S(=O)(=O)Nc1ccc2c(c1)OCCO2 -0.925%
COc1cccc(Nc2nc(N)c([N+](=O)[O-])c(NCc3ccco3)n2)c1 21.8%
CCN(CC)S(=O)(=O)c1cc(NC(=O)c2ccccc2OCc2c(C)noc2C)ccc1C 1.93%
ClCCn1cnc2c(SCc3ccccc3)ncnc21 10.5%
COc1ccc(F)cc1-c1cc(NC(C)=O)c2ncc(-c3cc(OC)c(OC)c(OC)c3)n2c1 6.2%
OC1CCCN(c2c3c(nc4cc(-c5cccc(F)c5)nn24)CCCC3)C1 (stereo not drawn) 14.6%
CC(C)n1nnnc1SCC(=O)N1N=C(c2cccs2)CC1c1cccs1 (stereo not drawn) -0.355%
CCC(C)Nc1nc(N)c([N+](=O)[O-])c(Nc2ccccc2OC)n1 (stereo not drawn) 25.2%
COc1ccc(CNC(=O)c2cccc3c(-c4cnn(C)c4)coc23)cc1OC 18.7%
CC1CCN(CCCNC(=O)c2cc3c(Cl)nc4ccccc4c3s2)CC1 4.09%
CCN(CC)c1nc2ccccc2nc1C(C#N)C(=O)NCCCOC (stereo not drawn) 4.82%
O=C(OCc1csc(-c2ccccc2)n1)c1ccccc1O 2.2%
c1coc(Cn2c(-c3ccco3)nc3ccccc32)c1 -0.487%
CCn1nc(NC(=O)c2ccco2)c2cc3cc(C)ccc3nc21 0.893%
CC(=O)c1cccc(N2C(=O)C3C4CCC(C4=C(C)C)C3C2=O)c1 (stereo not drawn) -0.946%
OC(c1ccccc1)c1nc(-c2ccccc2)cs1 (stereo not drawn) -0.205%
Cc1nc2cc(-c3cccc(F)c3)nn2c(N2CCN(C(=O)c3ccco3)CC2)c1C 16.2%
Cc1cccc(OCCNc2cc(N3CCOCC3)ccc2[N+](=O)[O-])c1 12.5%
CCc1nc(SCCO)c2oc3ccccc3c2n1 3.96%
COc1ccc(S(=O)(=O)N(C)C)cc1NC(=O)c1ccc(OCC(=O)N2CCOCC2)c(OC)c1 0.301%
Cc1ccc(NC(=O)COc2ccc(CCO)cc2-n2nc3ccccc3n2)cc1C 27.2%
COc1ccc(C(C)=O)cc1COC(=O)c1ccc2c(c1)OCCO2 9.84%
Cc1cc(C)nc(N2CCCC(C(=O)Nc3ccc4nc(C)c(C)nc4c3)C2)n1 (stereo not drawn) 2.27%
COc1cccc(-c2cnc3c(NC=O)cc(-c4ccc(N(C)C)cc4)cn23)c1 27.5%
CCOC(=O)CN1C(=O)S/C(=C/c2ccc(OCc3ccc(C(=O)O)cc3)cc2)C1=O -1.18%
Cc1cccc(-c2nnc3sc(-c4ccccc4C)nn23)c1 21%
CSc1ncccc1C(=O)OCc1c(F)cccc1Cl 5.02%
CC(=O)c1cccc(Nc2nc(=O)c3cccnc3s2)c1 3.72%
CCc1cc2c(-c3ccccc3)cc(=O)oc2c(CN2CCOCC2)c1O 4.04%
CCN1CCN(c2nc3sc4c(c3c3ncnn23)CC(C)CC4)CC1 (stereo not drawn) 5.78%
CCc1cc(=O)oc2c3c(cc(OCC(=O)Nc4cccnc4)c12)OC(C)(C)CC3 9.92%
OC(CNCc1cccc(Br)c1)c1ccccc1 (stereo not drawn) 11.8%
CCOc1ccc(Oc2c(/C=N/NC(N)=O)c(C)nn2-c2ccccc2)cc1 16%
COc1ccc(-c2cc(NC=O)c3ncc(-c4ccc(C(C)=O)cc4)n3c2)cc1OC 25.4%
COc1cccc(Cn2c(N)c(C#N)c3nc4ccccc4nc32)c1OC 7.89%
O=CNc1cc(-c2ccccc2)cn2c(-c3ccc(F)c(Cl)c3)cnc12 28%
COc1ccc(NC(=O)c2cccnc2)cc1OCC(C)C 0.0143%
COc1cccc(-c2cnc3c(NC(C)=O)cc(-c4ccc(OC)c(OC)c4)cn23)c1 24.3%
CC1(c2ccccc2)NC(=O)N(CC(=O)NNC(=O)c2ccccc2F)C1=O (stereo not drawn) -0.706%
CC1Cc2cc(S(=O)(=O)N3CCCC(C(=O)N4CCCCC4)C3)ccc2N1C(=O)C1CC1 (stereo not drawn) 10.9%
COc1ccc(CC(=O)OCC(=O)N2c3ccccc3CC2C)cc1OC (stereo not drawn) -0.291%
CCOC(=O)C1=C(COC(=O)c2cc(S(=O)(=O)N3CCOCC3)ccc2F)NC(=O)NC1C (stereo not drawn) 20.7%
COc1ccc(-c2cc(=O)[nH]c(NCc3ccccc3)n2)cc1 6.89%
COCCN(Cc1ccccc1)C(=O)c1cc(-c2ccc(OC)c(OC)c2)nc2ccccc12 23.1%
CC(=O)Nc1ccc(NC(=O)c2cc(C3CC3)nc3c2cnn3C(C)C)cc1 2.18%
COCCCNC(=S)N/N=C/c1ccc2ccccc2c1 2.83%
O=c1[nH]nc(-c2ccc(NCCO)c([N+](=O)[O-])c2)c2ccccc12 13.2%
COc1ccc(C)cc1N(C(=O)c1snc(C(N)=O)c1N)C(C(=O)NC1CCCCC1)c1ccc(C)o1 (stereo not drawn) -0.356%
CC(=O)c1ccc(-c2cnc3c(NC=O)cc(-c4ccccc4Oc4ccccc4)cn23)cc1 18.1%
Cc1cccc(C(=O)N2CCC[C@H]2C(=O)N2CCC[C@H]2C(=O)NCc2ccncc2)c1 -0.462%
CC(OC(=O)c1ccc2ncsc2c1)C(=O)NC1CCCCC1C (stereo not drawn) 2.27%
CCN(CC)c1nc(OC)nc(-n2nnc(C(C)=O)c2C)n1 0.606%
COc1cccc(C2CC(=O)Nc3cc(OC)c(OC)c(OC)c32)c1OC (stereo not drawn) 0.189%
COc1ccc(OC)c(/C=N/n2c(-c3n[nH]c4c3CCC4)n[nH]c2=S)c1 -1.33%
CCOC(=O)/C(C#N)=C/Nc1cc(OC)ccc1OC 2.12%
O=C(NCc1ccco1)c1cccc2c(-c3ccc(F)c(F)c3)coc12 15.6%
Cc1ccc(CNc2cc(-c3nn4c(C)nnc4s3)ccc2C)s1 16.4%
COc1cccc(C2=CC(=O)C[C@H](c3ccc(OC)c(OC)c3)C2)c1 7.19%
Cc1ccc(-c2cc(NC=O)c3ncc(-c4cnn(C)c4)n3c2)cc1 22%
O=C(NC1CCCCCC1)C(=O)NC1CC1 -0.58%
Cc1cccc(-c2nc(C#N)c(N3CCCCCC3)o2)c1 10.5%
O=C(Cn1nc(-c2ccc(N3CCOCC3)c([N+](=O)[O-])c2)c2ccccc2c1=O)N1CCCCC1 20.3%

Potency, active:
O=C(NCc1cccs1)c1cccc2c(-c3cccnc3)coc12 9.2 µM
COc1ccc(CN(C)Cc2nc(Cc3ccccc3Cl)no2)cc1OC 16.4 µM
C=C[C@@]1(C)CC(=O)[C@]2(O)[C@@]3(C)[C@@H](O)CCC(C)(C)[C@@H]3[C@H](OC(C)=O)[C@H](O)[C@@]2(C)O1 9.2 µM
C=C[C@@]1(C)CC(=O)[C@]2(O)[C@@]3(C)[C@@H](O)CCC(C)(C)[C@@H]3[C@H](O)[C@H](OC(C)=O)[C@@]2(C)O1 2 µM and 1.84 µM
COCCNc1nc(Nc2ccc(C)cc2C)c2sccc2n1 9.2 µM
COc1ccc(-c2cnc3c(NC=O)cc(-c4ccccc4OC)cn23)cc1OC 8.2 µM
COc1ccc(C2=Nn3c(nnc3C3CCCCC3)SC2)cc1OC 8.2 µM
CCn1nc(NC(=O)c2cccnc2)c2cc3ccccc3nc21 20.6 µM
COc1ccc(-c2cc(NC=O)c3ncc(-c4ccc(OC)c(OC)c4)n3c2)c(OC)c1 2.59 µM
